Experimental findings from PubChem BioAssay (Tox21) are described below.

Assay [1] in a line: Caspase-3/7 induction in HepG2 cells by small molecules, qHTS assay (AID 1346978). Note: nearly all actives have a fitted effect of over 15% in size. Note: potency is the fitted concentration of half-maximal effect. In outline:
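Caspase-3/7 induction was measured by Caspase-Glo 3/7 luminescence (30 min, room temperature) after a 17 hr compound exposure of wild-type HepG2 cells seeded at 2,000 per well and pre-incubated 5 hr.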
Background: In qHTS, concentration-response curves come from the screen itself.

Assay [2] can be described thus: Caspase-3/7 induction in CHO-K1 cells by small molecules, qHTS cell viability counter screen (AID 1346979). Note: nearly all actives have a fitted effect of over 35% in size. Note: potency is the fitted concentration of half-maximal effect. In outline:
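Wild-type CHO-K1 cells (1,500/well) treated with compound after 5 h plating; after 16 h at 37C, viability read as CellTiter-Fluor fluorescence following 1 h reagent incubation, in the same wells as the caspase read.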

The nature of assay [3]: Caspase-3/7 induction in CHO-K1 cells by small molecules, qHTS assay (AID 1346980). Note: nearly all actives have a fitted effect of over 15% in size. A digest of the protocol: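 Luminescent Caspase-Glo 3/7 read (30min, room temperature) quantified apoptosis induction. Cells were wild-type CHO-K1, treated with compound for 17hr at 37 C and 5% CO2.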
Assay [4] can be described thus: Caspase-3/7 induction in HepG2 cells by small molecules, qHTS cell viability counter screen (AID 1346981). Note: nearly all actives have a fitted effect of over 30% in size. Note: potency is the fitted concentration of half-maximal effect. A digest of the protocol:
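Viability determined by CellTiter-Fluor fluorescence in HepG2 wells also used for the luminescent Caspase-Glo 3/7 read. Compounds were present for 16 hr at 37 C, 5% CO2 before reagent addition.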

Assay [5] concerns the target Nuclear receptor subfamily 1 group I member 2 (Homo sapiens) (UniProt O75469). Description: Human pregnane X receptor (PXR) small molecule agonists, qHTS assay (AID 1346982). Note: nearly all actives have a fitted effect of over 35% in size. Note: potency is the fitted concentration of half-maximal effect. In outline: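 Compound-induced hPXR transactivation of a CYP3A4 luciferase reporter was scored in HepG2 PXR-Luc cells over 24 hr at 37 C, 5% CO2, by luminescence.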
The target is the same in assay [6]. Description: CYP3A4 induction through human pregnane X receptor (PXR) by small molecules, qHTS assay (AID 1346984). Note: nearly all actives have a fitted effect of over 40% in size. In outline:
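Readings come from a luciferase reporter: DPX-2 cells, which are HepG2 cotransfected with PXR and a CYP3A4-promoter construct, were exposed to test compounds for 24 h at 37C before One-Glo detection.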

Assay [7] has the same target. Description: Human pregnane X receptor (PXR) activation by small molecules, qHTS assay (AID 1346985). Note: nearly all actives have a fitted effect of over 40% in size. A digest of the protocol:
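DPX-2 cells (HepG2 co-transfected with a PXR response element and a CYP3A4-promoter luciferase construct) were seeded at 2,000 per well, rested 5 hr at 37C, then exposed to DMSO-dissolved compounds for 24 hr. Activation was read as luciferase luminescence.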

For assay [8], the target named is Cytochrome P450 2C19 (Homo sapiens) (UniProt P33261). The assay can be described thus: Cytochrome P450 Family 2 Subfamily C Member 19 (CYP2C19) small molecule antagonists: luciferase reporter qHTS assay (AID 1671197). Note: nearly all actives have a fitted effect of over 65% in size. Note: potency is the fitted concentration of half-maximal effect. In outline:
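Relative luminescence units recorded 20 min after the detection reagent stopped a 1 h, 37C CYP2C19 reaction on proluciferin substrate, which was started by NADPH regeneration following 10 min room-temperature compound preincubation; ketoconazole positive control.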
In general terms: A reporter such as luciferase makes a cellular process visible.

Assay [9] concerns the target Cytochrome P450 2C9 (Homo sapiens) (UniProt P11712). The assay can be described thus: Cytochrome P450 Family 2 Subfamily C Member 9 (CYP2C9) small molecule antagonists: luciferase reporter qHTS assay (AID 1671198). Note: nearly all actives have a fitted effect of over 50% in size. Note: potency is the fitted concentration of half-maximal effect. A digest of the protocol: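 Enzyme-substrate mix preincubated with compound 10 min at room temperature; reaction started with NADPH regeneration solution, 1 h 37C. Luminescent luciferin product read after 20 min detection reagent.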

Assay [10] addresses Cytochrome P450 1A2 (Homo sapiens) (UniProt P05177). The assay can be described thus: Cytochrome P450 Family 1 Subfamily A Member 2 (CYP1A2) small molecule antagonists: luciferase reporter qHTS assay (AID 1671199). Note: nearly all actives have a fitted effect of over 50% in size. Note: potency is the fitted concentration of half-maximal effect. In outline: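 Enzymatic CYP1A2 assay, human, luminescent: 10 min compound–enzyme–substrate preincubation, 1 h NADPH-dependent turnover, 20 min detection step, room temperature throughout. Reduced light indicates lower CYP1A2 activity.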

The target of assay [11] is Cytochrome P450 2D6 (Homo sapiens) (UniProt P10635). Description: Cytochrome P450 Family 2 Subfamily D Member 6 (CYP2D6) small molecule antagonists: luciferase reporter qHTS assay (AID 1671196). Note: nearly all actives have a fitted effect of over 50% in size. Note: potency is the fitted concentration of half-maximal effect. In outline:
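Each well received CYP2D6 with its proluciferin substrate and chemical, sat 10 min, then got NADPH regeneration solution for 1 h at room temperature. Luminescence in RLU served as the activity measure.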

Assay [12] deals with Voltage-gated inwardly rectifying potassium channel KCNH2 (Homo sapiens) (UniProt Q12809). Description: Human Ether-a-go-go-Related Gene (hERG) channel small molecule antagonists: fluorescence cell-based qHTS assay (AID 1671200). Note: nearly all actives have a fitted effect of over 50% in size. Note: potency is the fitted concentration of half-maximal effect. A digest of the protocol:
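hERG-U2OS cells plated overnight at 37 C, loaded with FluxOR II dye 1 h at RT in dark; after 10 min, thallium stimulus added. Fluorescence (480/540 nm) read kinetically for 2 min at 1 s intervals.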

The target in assay [13] is Cytochrome P450 3A4 (Homo sapiens) (UniProt P08684). The assay can be described thus: Cytochrome P450 Family 3 Subfamily A Member 4 (CYP3A4) small molecule antagonists: luciferase reporter qHTS assay (AID 1671201). Note: nearly all actives have a fitted effect of over 50% in size. Note: potency is the fitted concentration of half-maximal effect. A digest of the protocol:
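P450-Glo CYP3A4 luminescent assay: compounds preincubated 10 min at room temperature with enzyme and proluciferin substrate, NADPH regeneration added, 1 h room-temperature reaction, stopped with luciferin detection reagent; luminescence read after 20 min. Ketoconazole positive control.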

Several values for one entry are separate records, joined by “and”; a condition that tells them apart may be missing. Equal entries are not always repeated. Records with an inconclusive call do not appear. A structure can be active in one record and inactive in another. Activity calls are given as the source filed them. Calls come from the whole dose curve; as a rule, active = well fitted curve in the direction sought with a large enough effect in the repeat runs; inconclusive = weak or mixed curves; inactive = no such curve, though single readings can be large; an effect the other way counts as inactive or inconclusive.

Chain of Cytochrome P450 1A2 (Homo sapiens) (P05177 whole entry, looked up): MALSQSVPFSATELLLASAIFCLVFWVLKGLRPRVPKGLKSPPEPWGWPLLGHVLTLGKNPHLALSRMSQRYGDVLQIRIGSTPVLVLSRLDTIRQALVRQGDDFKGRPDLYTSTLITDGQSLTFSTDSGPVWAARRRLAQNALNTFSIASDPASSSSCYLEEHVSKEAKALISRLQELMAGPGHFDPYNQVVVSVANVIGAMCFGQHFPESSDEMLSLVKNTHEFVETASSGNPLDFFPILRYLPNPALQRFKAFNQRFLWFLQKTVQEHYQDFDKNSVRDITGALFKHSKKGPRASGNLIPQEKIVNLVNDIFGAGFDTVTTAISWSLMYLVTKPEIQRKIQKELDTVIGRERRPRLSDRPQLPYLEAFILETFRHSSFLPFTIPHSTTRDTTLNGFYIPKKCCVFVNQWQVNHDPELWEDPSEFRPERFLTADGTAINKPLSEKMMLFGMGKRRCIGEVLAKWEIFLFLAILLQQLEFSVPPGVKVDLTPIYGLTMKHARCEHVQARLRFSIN
Chain of Cytochrome P450 3A4 (Homo sapiens) (P08684 whole entry, looked up): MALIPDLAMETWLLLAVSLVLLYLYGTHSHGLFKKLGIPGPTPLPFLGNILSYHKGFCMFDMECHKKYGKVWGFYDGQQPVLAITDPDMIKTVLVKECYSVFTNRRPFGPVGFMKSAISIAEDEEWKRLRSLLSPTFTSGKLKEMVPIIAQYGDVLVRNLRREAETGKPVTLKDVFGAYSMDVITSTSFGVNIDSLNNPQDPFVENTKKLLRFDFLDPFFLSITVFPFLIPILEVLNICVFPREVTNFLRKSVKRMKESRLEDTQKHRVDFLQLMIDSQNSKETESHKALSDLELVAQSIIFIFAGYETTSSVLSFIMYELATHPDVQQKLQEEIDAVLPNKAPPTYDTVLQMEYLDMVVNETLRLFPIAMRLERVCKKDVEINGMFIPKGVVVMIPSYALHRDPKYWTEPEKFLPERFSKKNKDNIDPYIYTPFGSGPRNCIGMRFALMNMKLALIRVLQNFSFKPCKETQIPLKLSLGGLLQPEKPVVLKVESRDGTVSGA
Chain of Voltage-gated inwardly rectifying potassium channel KCNH2 (Homo sapiens) (Q12809 whole entry, looked up): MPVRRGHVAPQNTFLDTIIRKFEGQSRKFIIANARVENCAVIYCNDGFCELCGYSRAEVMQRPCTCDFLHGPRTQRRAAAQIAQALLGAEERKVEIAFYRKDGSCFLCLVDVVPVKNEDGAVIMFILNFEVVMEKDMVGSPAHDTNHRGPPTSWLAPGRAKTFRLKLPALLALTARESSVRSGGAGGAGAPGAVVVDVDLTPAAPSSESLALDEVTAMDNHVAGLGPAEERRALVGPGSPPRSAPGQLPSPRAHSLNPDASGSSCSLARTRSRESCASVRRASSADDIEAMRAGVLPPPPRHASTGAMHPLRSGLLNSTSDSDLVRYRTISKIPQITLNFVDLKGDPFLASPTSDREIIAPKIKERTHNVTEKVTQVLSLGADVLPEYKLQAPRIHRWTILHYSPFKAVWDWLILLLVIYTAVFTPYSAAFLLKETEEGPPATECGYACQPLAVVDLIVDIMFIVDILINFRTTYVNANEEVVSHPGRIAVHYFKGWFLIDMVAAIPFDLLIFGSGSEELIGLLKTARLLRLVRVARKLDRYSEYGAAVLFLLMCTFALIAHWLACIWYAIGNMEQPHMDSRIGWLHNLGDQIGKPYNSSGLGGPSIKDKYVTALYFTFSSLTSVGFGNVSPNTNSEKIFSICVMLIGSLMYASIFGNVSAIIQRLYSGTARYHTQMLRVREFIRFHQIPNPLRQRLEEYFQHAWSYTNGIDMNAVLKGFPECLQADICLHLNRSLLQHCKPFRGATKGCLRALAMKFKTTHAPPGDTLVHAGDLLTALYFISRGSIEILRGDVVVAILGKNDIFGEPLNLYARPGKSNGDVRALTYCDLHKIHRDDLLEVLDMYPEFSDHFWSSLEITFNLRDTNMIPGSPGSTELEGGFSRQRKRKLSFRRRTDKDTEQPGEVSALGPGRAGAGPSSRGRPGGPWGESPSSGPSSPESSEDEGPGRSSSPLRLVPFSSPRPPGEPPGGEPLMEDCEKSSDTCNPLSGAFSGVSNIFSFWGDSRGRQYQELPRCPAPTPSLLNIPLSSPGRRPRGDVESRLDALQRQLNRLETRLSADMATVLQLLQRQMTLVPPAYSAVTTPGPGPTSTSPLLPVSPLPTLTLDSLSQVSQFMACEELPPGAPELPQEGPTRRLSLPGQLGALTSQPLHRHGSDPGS
Chain of Nuclear receptor subfamily 1 group I member 2 (Homo sapiens) (O75469 whole entry, looked up): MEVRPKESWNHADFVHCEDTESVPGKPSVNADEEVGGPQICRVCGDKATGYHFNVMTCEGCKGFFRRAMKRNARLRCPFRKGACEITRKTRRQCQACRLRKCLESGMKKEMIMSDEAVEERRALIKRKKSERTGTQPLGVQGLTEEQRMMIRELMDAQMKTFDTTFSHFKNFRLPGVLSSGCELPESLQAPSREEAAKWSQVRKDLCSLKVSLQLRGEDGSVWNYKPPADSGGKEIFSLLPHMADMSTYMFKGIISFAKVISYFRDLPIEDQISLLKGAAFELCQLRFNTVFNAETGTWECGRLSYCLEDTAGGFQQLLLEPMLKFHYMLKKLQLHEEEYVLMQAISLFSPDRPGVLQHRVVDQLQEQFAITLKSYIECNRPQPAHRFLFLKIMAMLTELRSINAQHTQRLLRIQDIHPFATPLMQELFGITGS
Chain of Cytochrome P450 2C19 (Homo sapiens) (P33261 whole entry, looked up): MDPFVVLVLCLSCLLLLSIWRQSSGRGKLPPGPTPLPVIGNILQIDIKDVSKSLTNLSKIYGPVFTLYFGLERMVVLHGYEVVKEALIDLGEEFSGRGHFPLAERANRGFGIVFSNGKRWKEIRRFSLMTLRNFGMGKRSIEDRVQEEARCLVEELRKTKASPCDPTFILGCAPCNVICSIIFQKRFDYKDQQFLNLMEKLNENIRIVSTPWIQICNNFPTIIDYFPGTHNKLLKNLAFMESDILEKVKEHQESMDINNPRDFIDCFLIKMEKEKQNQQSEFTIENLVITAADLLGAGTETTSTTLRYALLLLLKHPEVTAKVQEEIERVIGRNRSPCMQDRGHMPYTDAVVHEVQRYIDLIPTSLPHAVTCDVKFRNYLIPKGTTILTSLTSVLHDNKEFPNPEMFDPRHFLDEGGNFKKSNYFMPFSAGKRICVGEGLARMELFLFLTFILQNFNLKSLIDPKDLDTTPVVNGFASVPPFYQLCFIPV
Chain of Cytochrome P450 2C9 (Homo sapiens) (P11712 whole entry, looked up): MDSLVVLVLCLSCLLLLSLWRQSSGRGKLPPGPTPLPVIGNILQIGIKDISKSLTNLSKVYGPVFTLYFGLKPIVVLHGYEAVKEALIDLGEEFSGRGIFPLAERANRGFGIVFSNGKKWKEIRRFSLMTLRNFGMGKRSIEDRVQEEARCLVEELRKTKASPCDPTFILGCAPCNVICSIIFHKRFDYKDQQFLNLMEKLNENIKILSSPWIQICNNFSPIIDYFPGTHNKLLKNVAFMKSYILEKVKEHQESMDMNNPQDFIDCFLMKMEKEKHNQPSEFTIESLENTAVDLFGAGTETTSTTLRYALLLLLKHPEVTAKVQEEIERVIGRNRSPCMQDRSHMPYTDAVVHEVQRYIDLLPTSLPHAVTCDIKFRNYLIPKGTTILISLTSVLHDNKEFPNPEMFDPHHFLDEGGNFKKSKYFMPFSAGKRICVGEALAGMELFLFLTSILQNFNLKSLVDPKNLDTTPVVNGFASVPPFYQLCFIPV
Chain of Cytochrome P450 2D6 (Homo sapiens) (P10635 whole entry, looked up): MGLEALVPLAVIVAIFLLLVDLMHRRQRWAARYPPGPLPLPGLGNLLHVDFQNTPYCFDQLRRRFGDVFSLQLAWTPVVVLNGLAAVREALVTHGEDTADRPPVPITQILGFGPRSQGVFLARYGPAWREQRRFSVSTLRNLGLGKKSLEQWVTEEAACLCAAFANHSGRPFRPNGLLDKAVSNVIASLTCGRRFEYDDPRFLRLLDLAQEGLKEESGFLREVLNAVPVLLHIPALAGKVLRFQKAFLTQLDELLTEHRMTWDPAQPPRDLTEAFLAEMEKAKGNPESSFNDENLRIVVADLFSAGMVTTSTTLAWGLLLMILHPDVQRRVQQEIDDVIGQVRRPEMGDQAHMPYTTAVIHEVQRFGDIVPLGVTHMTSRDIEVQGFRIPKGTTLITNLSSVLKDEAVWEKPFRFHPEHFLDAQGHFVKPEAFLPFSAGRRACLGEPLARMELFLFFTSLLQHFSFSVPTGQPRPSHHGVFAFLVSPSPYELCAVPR

For `CN(C)CCN(Cc1cccs1)c1ccccn1`, the Potency entry in [1], in [2], in assay [3], in [4], in [6] and in assay [7] was “inactive” each time. For the same compound, the Potency entry in [8] and in assay [9] was “inactive” in each case. The Potency in [5] is 20 µM (active) and inactive; in assay [10], “inactive and 27.5 µM (active)”.

For the compound `CCOCCOCCO`, the Potency result in assay [1], in assay [2], in [3], in assay [4], in assay [5] and in assay [11] was “inactive” each time. Also, the Potency entry in assay [9], in [10], in assay [12] and in assay [13] was “inactive” in each case. In addition, in [8], the Potency is 36.6 µM (active) and inactive.

As to `CCCCOCCOCCO`, the Potency entry in assay [1], in assay [2], in assay [3], in assay [4], in assay [5] and in [11] was “inactive” throughout. The Potency entry in assay [8], in assay [9], in [10], in [12] and in [13] was “inactive” throughout.

For the compound `C[Si](C)(C)O[Si](C)(C)C`, the Potency entry in assay [1], in assay [2], in assay [3], in assay [4], in assay [6] and in assay [7] was “inactive” throughout. Also, the Potency result in assay [11], in assay [8], in assay [9], in assay [10], in assay [12] and in assay [13] was “inactive” in each case. Also, the Potency in assay [5] is 68.2 µM (active) and inactive.

On to `Cc1[nH]c(=O)c(C#N)cc1-c1ccncc1`, for which the Potency entry in [1], in assay [2], in [3], in assay [4], in [6] and in assay [7] was “inactive” throughout. In addition, the Potency result in assay [11] and in assay [13] was “inactive” throughout. Also, the Potency was 1.37 µM (active) in [5]; 29.1 µM (active) in assay [9]; 56.4 µM (active) and inactive in [10].

In the case of `COc1cccc2c1C(=O)c1c(O)c3c(c(O)c1C2=O)C[C@@](O)(C(=O)CO)C[C@@H]3O[C@H]1C[C@H](N)[C@H](O)[C@H](C)O1`, the Potency in assay [1] was 5.96 µM (active); in assay [2] it was 9.67 µM (active) and 21.1 µM (active); in assay [4], 3.85 µM (active) and 11.9 µM (active). For the same compound, the Potency result in assay [3], in [5], in [6], in [7], in assay [8] and in assay [12] was “inactive” each time.

Turning to `CC(=O)C1(C)CC2=C(CCCC2(C)C)CC1C` (stereo not drawn), the Potency entry in [1], in [2], in assay [3], in assay [4], in assay [5] and in assay [11] was “inactive” in each case. In addition, the Potency entry in [8], in assay [9], in [10], in [12] and in assay [13] was “inactive” each time.

`CC1=CCC(C(C)(C)O)CC1` (stereo not drawn): the Potency entry in assay [1], in assay [2], in assay [3], in assay [4], in assay [6] and in [7] was “inactive” each time. In addition, the Potency entry in assay [11], in assay [8], in [9], in [10], in assay [12] and in assay [13] was “inactive” in each case. For the same compound, the Potency in assay [5] was 54.8 µM (active) and inactive.

Consider `COC(=O)Nc1nc2ccc(S(=O)c3ccccc3)cc2[nH]1` (stereo not drawn), for which the Potency result in assay [1], in assay [3], in assay [4], in assay [11], in assay [9] and in [12] was “inactive” in each case. Also, in assay [13], the Potency result was “inactive”. Moreover, the Potency in [2] is 8.41 µM (active); in assay [5] it was 68.5 µM (active) and 8.41 µM (active); in assay [8] it was 79.6 µM (active) and inactive; in assay [10], 28.2 µM (active) and 17.4 µM (active).

With `CC(C)OC(=O)C(C)(C)Oc1ccc(C(=O)c2ccc(Cl)cc2)cc1`, the Potency result in assay [1], in [3], in assay [4], in [11] and in [13] was “inactive” each time. Further, the Potency was 54.5 µM (active) in assay [2]; 27.3 µM (active) in assay [5]; 8.94 µM (active) and 5.49 µM (active) in [8]; 3.56 µM (active) and 1.74 µM (active) in assay [9]; 35.6 µM (active) in assay [10]; 27.5 µM (active) and 8.49 µM (active) in [12].

On to `CCCCC/C=C/C=C/C=O`, for which the Potency result in assay [1], in assay [3], in [4] and in assay [12] was “inactive” in each case. In addition, the Potency entry in assay [2] was “inactive and 61.1 µM (active)”; in assay [5], “inactive and 61.1 µM (active)”; in assay [11] it was “inactive and 35.6 µM (active)”; in assay [8], 31.4 µM (active) and 39.9 µM (active); in assay [9], 35.6 µM (active); in [10], “inactive and 71 µM (active)”. Moreover, the Potency result in assay [13] was “inactive and 39.9 µM (active)”.

For `O=C(COc1ccc(Cl)cc1)N1CCN(Cc2ccc3c(c2)OCO3)CC1`, the Potency entry in [1], in assay [2], in assay [3], in [4], in [6] and in assay [7] was “inactive” in each case. The Potency was 34.4 µM (active) and inactive in assay [5]; 1.59 µM (active) and 2.45 µM (active) in [11]; 17.8 µM (active) and 17.4 µM (active) in assay [8]; 28.3 µM (active) and 13.8 µM (active) in [9]; 28.3 µM (active) and 17.4 µM (active) in assay [10]; 19.5 µM (active) and 8.49 µM (active) in [12].

Turning to `CCCc1c(OCCCCc2nn[nH]n2)ccc(C(C)=O)c1O`, the Potency result in assay [1], in assay [2], in assay [3], in assay [4], in [11] and in assay [12] was “inactive” in each case. The Potency in assay [5] was 61.1 µM (active) and inactive; in assay [8] it was 159 nM (active) and 174 nM (active); in [9], 159 nM (active) and 246 nM (active); in [10], 35.6 µM (active) and 30.9 µM (active).

For `COc1ccc(C(=O)CC(=O)c2ccc(C(C)(C)C)cc2)cc1`, the Potency entry in assay [1], in [2], in assay [3], in assay [4], in assay [6] and in [7] was “inactive” in each case. Further, the Potency entry in assay [12] and in assay [13] was “inactive” in each case. The Potency in assay [5] was 65.8 µM (active) and inactive; in assay [11] it was 38.3 µM (active) and inactive; in assay [8] it was 8.57 µM (active) and inactive; in [9], 21.5 µM (active); in assay [10], 34.1 µM (active).

Regarding `O=Cc1ccccc1O`, the Potency result in assay [1], in [2], in assay [3], in [4], in assay [5] and in [11] was “inactive” throughout. Further, the Potency result in [8], in [9], in assay [10], in [12] and in [13] was “inactive” each time.
